Consider five molecules from PubChem BioAssay (NCI).

About 83,000 compounds went through this panel and 20% of them were active in at least one assay; those are over-represented in the sample as a whole.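 Interpretation: 100, growth as untreated; towards 0, rising growth inhibition; 0, no net growth; 0 to -100, cell death. Compounds scoring below 10 were considered active.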 A number with no mark means an inactive call. Active and inactive are the calls of the source.

For the assay, the system named is HL-60(TB) leukemia. As to the kind of experiment: NCI-60 one-dose screen, 48 h (100 = growth as untreated, 0 = no growth, -100 = all killed). Particulars: 10 µM unless noted.

Regarding `Nc1c(C(=O)Nc2ccccn2)sc2nc3c(cc12)CCCCC3`, the growth was -9.45% (active).
With `Cc1ccc(-c2cc(-c3nnc(SCC(=O)c4ccccc4)o3)c3ccccc3n2)cc1`, the growth is 103%.
Consider `Clc1cccc(Nc2ncnc3ccc(-c4cncc(-n5cnnn5)c4)cc23)c1`, for which the growth was 86.6%.
On to `CNS(=O)(=O)Oc1ccc(-c2sc3cc(OS(=O)(=O)NC)ccc3c2C(=O)c2ccc(OCCN3CCCCC3)cc2)cc1`, for which the growth is 94.8%.
Next, `O=C1CC(C(F)(F)F)=NN1C(=O)c1nn(-c2ccc(Cl)cc2)cc1O`: 105%.
